{"source": "paper PMC4336329", "about": "(PLoS ONE, 2015)", "note": "The campaign covered roughly 310,000 compounds. About 14,000 (4.5%) showed an effect of 50% or more. Effects have a minus sign here. The entries come from a sample that favours strong results as a whole.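 Note: peak tail current of the secondary pulse compared with the same well before compound.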", "data": [{"target": "human ether-à-go-go-related gene (hERG) potassium channel (human, UniProt Q12809)", "sequence (Q12809 whole entry, looked up)": "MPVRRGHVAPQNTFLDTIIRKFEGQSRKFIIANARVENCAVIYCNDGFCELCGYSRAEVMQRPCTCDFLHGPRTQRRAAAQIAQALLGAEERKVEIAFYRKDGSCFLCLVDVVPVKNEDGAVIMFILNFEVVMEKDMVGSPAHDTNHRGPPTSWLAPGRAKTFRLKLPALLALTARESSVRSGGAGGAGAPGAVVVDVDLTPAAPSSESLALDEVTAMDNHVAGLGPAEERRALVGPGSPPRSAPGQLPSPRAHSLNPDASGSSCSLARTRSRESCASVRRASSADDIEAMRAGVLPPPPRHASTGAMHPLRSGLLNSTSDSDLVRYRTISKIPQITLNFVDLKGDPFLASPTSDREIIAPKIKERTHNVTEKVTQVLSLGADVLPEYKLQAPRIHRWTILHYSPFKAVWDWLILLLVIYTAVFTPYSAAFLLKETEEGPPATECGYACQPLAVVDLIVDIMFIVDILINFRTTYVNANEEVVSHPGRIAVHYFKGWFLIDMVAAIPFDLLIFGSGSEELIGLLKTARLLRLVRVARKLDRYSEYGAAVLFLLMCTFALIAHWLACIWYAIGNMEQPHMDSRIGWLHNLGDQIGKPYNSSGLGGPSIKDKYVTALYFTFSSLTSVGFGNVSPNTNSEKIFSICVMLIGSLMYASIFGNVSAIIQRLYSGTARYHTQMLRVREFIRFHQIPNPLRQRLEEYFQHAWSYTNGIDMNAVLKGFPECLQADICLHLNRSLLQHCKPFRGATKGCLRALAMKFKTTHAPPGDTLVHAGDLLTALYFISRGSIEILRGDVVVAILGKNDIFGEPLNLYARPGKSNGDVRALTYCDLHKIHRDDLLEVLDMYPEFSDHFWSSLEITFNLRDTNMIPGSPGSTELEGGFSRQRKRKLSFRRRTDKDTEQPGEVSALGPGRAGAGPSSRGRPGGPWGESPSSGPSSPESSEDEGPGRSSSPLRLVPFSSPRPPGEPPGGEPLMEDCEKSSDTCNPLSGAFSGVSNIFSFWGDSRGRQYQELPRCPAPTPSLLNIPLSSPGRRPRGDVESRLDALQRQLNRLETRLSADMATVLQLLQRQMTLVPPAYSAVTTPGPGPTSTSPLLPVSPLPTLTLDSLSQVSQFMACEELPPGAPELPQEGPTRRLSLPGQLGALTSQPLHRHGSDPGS", "assay": "primary screen, population patch clamp on CHO cells stably expressing hERG; higher = less effect of the substance", "units": {"hERG current change (%, negative = inhibition) at 10uM": "%"}, "values": [{"smiles": "O=C(COc1ccc2ccc(=O)oc2c1)NC1CCCCC1", "hERG current change (%, negative = inhibition) at 10uM": 1.43}, {"smiles": "Cc1ccc(S(=O)(=O)N2CCOCC2)cc1NC(=O)c1cc(-c2ccccn2)nc2ccccc12", "hERG current change (%, negative = inhibition) at 10uM": -46.7}, {"smiles": "COc1ccc(CN2CCC(CO)(Cc3cccc(C(F)(F)F)c3)CC2)cc1Cn1cccn1", "hERG current change (%, negative = inhibition) at 10uM": -75.7}, {"smiles": "COc1ccccc1CN1C[C@@H]2C[C@@H](c3cccc(O)c3)N3CCC[C@@]23C1=O", "hERG current change (%, negative = inhibition) at 10uM": -33.6}, {"smiles": "CCn1c(COc2ccccc2OC)nnc1SCC#N", "hERG current change (%, negative = inhibition) at 10uM": -3.43}, {"smiles": "COC(=O)CNC(=O)c1cc(-c2ccncc2)nc2c(C)c(Cl)ccc12", "hERG current change (%, negative = inhibition) at 10uM": -27.9}, {"smiles": "CCN(CCCNC(=O)c1c(C)cc(=O)oc1C)c1ccccc1", "hERG current change (%, negative = inhibition) at 10uM": -52.7}, {"smiles": "O=C(Nc1ccc(Cl)cc1Cl)c1ccc2c(=O)n3c(nc2c1)CCC3", "hERG current change (%, negative = inhibition) at 10uM": -39.8}, {"smiles": "c1cncc(CNc2ncnc3sc4c(c23)CCCC4)c1", "hERG current change (%, negative = inhibition) at 10uM": -78}, {"smiles": "COc1ccc(C(=O)c2sc(Nc3ccccc3)nc2N)cc1", "hERG current change (%, negative = inhibition) at 10uM": 18.1}, {"smiles": "CC(C)C(NC(=O)CCNC(=O)c1ccccc1Cl)c1nc2ccccc2[nH]1", "note": "(centres unmarked)", "hERG current change (%, negative = inhibition) at 10uM": -9.36}, {"smiles": "COc1ccc(NC(=O)Cn2c(C)cc(=O)c3ccccc32)cc1", "hERG current change (%, negative = inhibition) at 10uM": -7.76}, {"smiles": "CCCCCCCCNC(=O)c1cccnc1SCC(=O)Nc1ccc(OC)cc1OC", "hERG current change (%, negative = inhibition) at 10uM": 5.99}, {"smiles": "CCn1cc(CCC(=O)NCc2cccc(OC)c2OC)c2ccccc21", "hERG current change (%, negative = inhibition) at 10uM": 8.51}, {"smiles": "CCCCOc1ccc(S(=O)(=O)n2c(C)nc3ccccc32)cc1", "hERG current change (%, negative = inhibition) at 10uM": 0.0246}, {"smiles": "COc1ccc2occ(C(=O)c3coc4ccc(O)c(CN(C)C)c34)c2c1.Cl", "hERG current change (%, negative = inhibition) at 10uM": -72.1}, {"smiles": "CCOc1ccc(CCNC(=O)CSc2cc(=O)n(C)c3ccc(Cl)cc23)cc1OCC", "hERG current change (%, negative = inhibition) at 10uM": -21.4}, {"smiles": "CC1CC(C)CN(C(=O)CSCC(=O)O)C1", "note": "(centres unmarked)", "hERG current change (%, negative = inhibition) at 10uM": 1.3}, {"smiles": "CCCc1cc(=O)[nH]c(SCC(=O)NN(c2ccccc2)c2ccccc2)n1", "hERG current change (%, negative = inhibition) at 10uM": -1.04}, {"smiles": "COc1ccc(N(CC(=O)NC2CCCC2)C(=O)c2ccc(C)s2)cc1OC", "hERG current change (%, negative = inhibition) at 10uM": 15.8}, {"smiles": "Cc1ccc(CN2CCC(n3nccc3NC(=O)C3CCOC3)CC2)cc1C", "note": "(centres unmarked)", "hERG current change (%, negative = inhibition) at 10uM": -20.5}, {"smiles": "CCN1C(=O)/C(=C/C=C2\\C=CN(CC)c3ccccc32)SC1=S", "hERG current change (%, negative = inhibition) at 10uM": -4.57}, {"smiles": "CCC(C)c1ccccc1N1CC(C(=O)Nc2ccc(S(=O)(=O)N3CCOCC3)cc2)CC1=O", "note": "(centres unmarked)", "hERG current change (%, negative = inhibition) at 10uM": -9.78}, {"smiles": "CCN(CC)CCn1c2c(c(SCC(=O)Nc3ccc(C)c(F)c3)nc1=O)CCC2", "hERG current change (%, negative = inhibition) at 10uM": -63.8}, {"smiles": "O=C1OC(/C=C/c2ccc(Cl)cc2)=NC/1=C/c1ccco1", "hERG current change (%, negative = inhibition) at 10uM": 2.78}, {"smiles": "CC(C)n1c(CN2CCN(C(=O)c3ccco3)CC2)nc2c1c(=O)n(C)c(=O)n2C", "hERG current change (%, negative = inhibition) at 10uM": -7.57}, {"smiles": "O=C(O)CC(c1ccc(Cl)cc1)N1C(=O)CCC1=O", "note": "(centres unmarked)", "hERG current change (%, negative = inhibition) at 10uM": -7.96}, {"smiles": "COc1ccc(/C=C2\\SC(=O)N(CC(=O)NCCCn3ccnc3)C2=O)cc1", "hERG current change (%, negative = inhibition) at 10uM": -44.5}, {"smiles": "CC(=O)Nc1c2c(nn1-c1cccc(Cl)c1)CS(=O)(=O)C2", "hERG current change (%, negative = inhibition) at 10uM": -16.8}, {"smiles": "CNC(=O)c1ccsc1NC(=O)C1CCN(S(=O)(=O)c2cccs2)CC1", "hERG current change (%, negative = inhibition) at 10uM": -55.1}, {"smiles": "N#CCc1nn(-c2ccccc2)c(N)c1C#N", "hERG current change (%, negative = inhibition) at 10uM": 5.46}, {"smiles": "COC(=O)c1c(C)[nH]c(C)c1-c1ccccc1", "hERG current change (%, negative = inhibition) at 10uM": -5.37}, {"smiles": "COc1ccc(COCC(O)CN2CCc3ccccc3C2)cc1OC.Cl", "note": "(centres unmarked)", "hERG current change (%, negative = inhibition) at 10uM": 1.52}, {"smiles": "Cc1cccc(N2CCN(S(=O)(=O)c3ccc4c(c3)NC(=O)C(C)S4)CC2)c1C", "note": "(centres unmarked)", "hERG current change (%, negative = inhibition) at 10uM": -2.54}, {"smiles": "Cl.Cn1c(C(=O)N2CCN(Cc3ccc4c(c3)OCO4)CC2)cc2sccc21", "hERG current change (%, negative = inhibition) at 10uM": -8.46}, {"smiles": "CCCN(CCC)CCNC(=O)c1cc2c(-c3ccc(Cl)cc3)nn(C)c2s1", "hERG current change (%, negative = inhibition) at 10uM": -65.6}, {"smiles": "CN(C)CCCN=Cc1c(-c2ccccc2)[nH]n(-c2nc3ccccc3s2)c1=O", "hERG current change (%, negative = inhibition) at 10uM": -71}, {"smiles": "O=C1NC(=O)C2(Cc3ccccc3N3CCCC32)C(=O)N1c1cccc(Cl)c1", "note": "(centres unmarked)", "hERG current change (%, negative = inhibition) at 10uM": -18.1}, {"smiles": "Cc1ccc(NC(=O)C(=O)NCCN2CCN(Cc3ccc([N+](=O)[O-])cc3)CC2)cc1", "hERG current change (%, negative = inhibition) at 10uM": -72.8}, {"smiles": "CCN(CC)CC(O)CN(c1ccccc1)S(=O)(=O)c1ccc2ccccc2c1.Cl", "note": "(centres unmarked)", "hERG current change (%, negative = inhibition) at 10uM": -80.2}, {"smiles": "Cc1csc(CN(C)C(=O)C2CCC(=O)N(CCCc3ccccc3)C2)n1", "note": "(centres unmarked)", "hERG current change (%, negative = inhibition) at 10uM": -5.37}, {"smiles": "Cn1c(C(=O)NCCN2CCOCC2)cc2c(=O)n3ccccc3nc21", "hERG current change (%, negative = inhibition) at 10uM": 10}, {"smiles": "Cc1ccc(N2C(=O)CC(Sc3ncn[nH]3)C2=O)cc1C", "note": "(centres unmarked)", "hERG current change (%, negative = inhibition) at 10uM": 14.2}, {"smiles": "CCCc1cc(=O)oc2c(C)c(OCC(=O)N3C[C@H]4C[C@@H](C3)c3cccc(=O)n3C4)ccc12", "hERG current change (%, negative = inhibition) at 10uM": -23.9}]}]}
